# Screening results deposited in PubChem by National Center for Advancing Translational Sciences (NCATS).
# The list is not random: actives were taken first. Their share in the collection is about 10%.
# HEK cytotox – Cytotoxic Profiling in HEK 293 Cell Line of Diverse Libraries Using Quantitative High-Throughput Screening. HEK 293 viability, ATP luminescence (CellTiter-Glo), 48-72 h. AID 1345083, 2018. Potency, µM (doses to about 115 µM), inactives show at the highest dose activity change, negative = cytotoxicity, usual class: inhibitors. hit rate 6.6% among 94,000; also: nearly all actives have a fitted effect of over 60% in size
#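 HEK 293 seeded at 250 cells/well receive compound via pintool. After 48 or 72 hr at 37 degree Celsius, 5% CO2 and 95% humidity, CellTiter-Glo is dispensed and luminescence read following 10 min at room temperature.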
# 3T3 cytotox – Cytotoxic Profiling in NIH 3T3 Cell Line of Diverse Libraries Using Quantitative High-Throughput Screening. NIH 3T3 viability, CellTiter-Glo ATP luminescence, 48-72 h. Potency, µM (top dose mostly 96.7 µM), for the others: at the top dose activity change, negative = cytotoxicity, most hits filed as inhibitors. hit rate 4.3% among 94,000; also: nearly all actives have a fitted effect of over 55% in size
#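 Cytotoxicity is measured as loss of cellular ATP: NIH 3T3 cells (400/well) are exposed to compound for 48 or 72 hr at 37 °C, then CellTiter-Glo luminescence is imaged after 10 min at room temperature.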
# Luciferase inh – Firefly luciferase inhibition profiling of diverse chemical library using quantitative high-throughput screening; purified P. pyralis luciferase, luminescence, biochemical; Potency, µM (highest dose often 115 µM), most hits filed as inhibitors; AID 1347043, 2019; hit rate 2.5% among 76,000; Luciferin 4-monooxygenase (Photinus pyralis), P08659; also: nearly all actives have a fitted effect of over 65% in size
# Target sequence (P08659 whole entry, looked up): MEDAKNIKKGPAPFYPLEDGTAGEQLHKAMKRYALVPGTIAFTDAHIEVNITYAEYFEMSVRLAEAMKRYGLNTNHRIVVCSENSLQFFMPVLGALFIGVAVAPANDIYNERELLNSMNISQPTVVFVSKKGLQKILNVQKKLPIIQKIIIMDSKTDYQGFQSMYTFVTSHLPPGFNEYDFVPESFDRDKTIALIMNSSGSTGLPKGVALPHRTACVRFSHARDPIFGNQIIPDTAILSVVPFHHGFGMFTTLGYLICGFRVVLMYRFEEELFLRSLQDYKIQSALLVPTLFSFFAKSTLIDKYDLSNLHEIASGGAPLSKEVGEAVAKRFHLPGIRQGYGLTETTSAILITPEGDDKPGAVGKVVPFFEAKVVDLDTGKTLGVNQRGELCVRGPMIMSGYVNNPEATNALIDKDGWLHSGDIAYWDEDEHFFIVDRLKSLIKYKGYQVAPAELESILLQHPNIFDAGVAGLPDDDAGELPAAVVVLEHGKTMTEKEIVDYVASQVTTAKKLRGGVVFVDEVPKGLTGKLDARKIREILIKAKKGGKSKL
#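 Inhibitors were tested against purified firefly luciferase in a biochemical, low-substrate format (both substrates at 10uM) and luminescence measured with a CCD imager.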
# GPT2 inh – Primary qHTS assay for inhibitors of Glutamate pyruvate transaminase 2 (GPT2); Alanine aminotransferase 2 (Homo sapiens), Q8TD30; Recombinant GPT2, coupled pyruvate oxidase/HRP Amplex Red fluorescence; Potency, µM (top dose mostly 57.7 µM), inactives show at the highest dose activity change, negative = inhibition, hits mostly inhibitors; AID 1671188, 2021; hit rate 0.25% among 100,000; also: nearly all actives have a fitted effect of over 60% in size
#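 GPT2 10ng/uL, a-KG 250uM, L-Ala 2mM, HEPES pH7.5 + 0.0001% Tween; 30 min RT. Then Amplex mix (PO/HRP/ThPP), 30 min RT dark, fluorescence. AOA 50uM used as positive control.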
# hNpr1 antagonist – Natriuretic polypeptide receptor (hNpr1) antagonism - Primary qHTS. Potency, µM (doses to about 46.3 µM), inactives show at the top dose activity change, negative = inhibition, usual class: inhibitors. AID 1347048, 2019. hit rate 1.6% among 76,000. Atrial natriuretic peptide receptor 1 (Homo sapiens), P16066. HEK293 hNpr1 GloSensor cGMP, ANP-stimulated luminescence; calls by dose curve; also: nearly all actives have a fitted effect of over 60% in size
#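 HEK293 cells stably expressing human Npr1 and cGMP GloSensor pGS-40F, loaded 2 h with 2% GloSensor reagent, given compound 30 min at room temperature. Luminescence read before and 20 min after 0.1 nM hNppA.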
# Starred values were filed as active, the others as inactive; i = inactive; ? = inconclusive; . = not tested or not shown; [ ] = remark or other dose. Unless noted, calls follow the shape of the dose curve; as a rule, active = well fitted curve in the direction sought with a large enough effect; inconclusive = small, poorly fitted or top-dose-only effect, or another doubt; inactive = no such curve, though single readings can be large; an effect the other way counts as inactive or inconclusive. % is scaled to controls: 0 for no effect and ±100 for the full control effect; potency is read from the fitted curve at half-maximal effect.
SMILES,HEK cytotox,3T3 cytotox,Luciferase inh,GPT2 inh,hNpr1 antagonist
Cc1cc(C)cc(C(=O)NC2CCCN(c3cc(-c4ccc(F)cc4)[nH]n3)C2)c1 (stereo not given),45µM*,?,i,-27%,-10%
CN1CCN(c2ccc(-c3noc([C@@H]4CCCN4C4CCCCC4)n3)cn2)CC1,79µM*,79µM*,i,i,2%[70.6 µM]
O=C(/C=C/c1ccc(O)cc1)OC[C@@]1(O)C=C[C@@H]2C(C(=O)O)=CO[C@@H](O[C@@H]3O[C@H](CO)[C@@H](O)[C@H](O)[C@H]3O)[C@@H]21,.,.,.,3%[27.3 µM],.
O=C(C1CN(c2ccc(F)cc2)C(=O)N1)N1CCN(Cc2ccccc2)CC1 (stereo not given),25µM*,28µM*,i,i,22%
COc1ccc(C(=O)N2CCCC(c3nc(-c4cccnc4)no3)CCNC(=O)CC2)cc1F (stereo not given),2%,2%,i,i,8%
O=C(Nc1ccncn1)[C@@H]1C[C@@H](c2ccc(F)cc2)N(CCOc2ccccc2)C1,?,?,i,-1%[88.5 µM],?
CCOc1ccccc1C(=O)NC1CCN(c2cc(-c3ccccc3)[nH]n2)C1 (stereo not given),?,?,i,?,2%
COc1cc(F)ccc1-c1cc(C(=O)NCc2c(C)cc(C)[nH]c2=O)c2c(c1)ncn2C,?,25µM*,?,-4%[88.5 µM],4%[70.6 µM]
COc1ccnc(-c2nnc3ccc(N(C)CCN(C)C)nn23)c1,2%[172 µM],100µM*,i,1%[88.5 µM],1%[70.6 µM]
COc1ccc(-c2ccnc3nc(CCc4ccccc4)nn23)c(F)c1,?,?,i,-7%,5%
O=C(NCCCc1ccccn1)c1ccc2nc(-c3ccc(F)cc3)cn2c1,45µM*,?,?,2%,-13%
COc1ccc2nc(C[C@@H]3C[C@@H](C(C)C)[C@H](CNC(=O)C4CCCCC4)C=C3C)[nH]c2c1,50µM*,56µM*,i,2%[88.5 µM],-29%[70.6 µM]
O=C(NC1C[C@H]2CC[C@@H](C1)N2C(=O)CCc1nc2ccccc2s1)c1ccncc1 (stereo not given in full),3%,-3%,i,i,4%
CC1(C(=O)NC2COC2)CN(Cc2ccccc2)Cc2ccc(Nc3ccccc3)nc21 (stereo not given),89µM*,40µM*,i,-3%[88.5 µM],-2%[70.6 µM]
CCCCCC(=O)Nc1nc2c(s1)C[C@@H]1[C@](C)(CO)[C@H](O)CC[C@@]1(C)[C@@H]2CC(=O)N(C)Cc1ccccc1,28µM*,50µM*,i,-7%,-11%
COc1cc(CN2CCN(c3ncc(F)cn3)CC2)cc(Cl)c1OC,?,?,i,3%,-21%
CNC(=O)CCn1ncc2cc(OC3CCc4cccc(-c5ccc(O)c(F)c5)c43)ccc21 (stereo not given),?,40µM*,i,i,2%
CN1CCC(Oc2ccc(NC(=O)CCCc3ccccc3)cn2)CC1,?,?,i,-7%,0%
Cc1ccc(C(=O)NCCn2cccc2-c2nc(-c3ccccc3)no2)cc1,-1%,-16%,0.89µM*,-2%,-2%
O=c1n(-c2ccncc2)nc2n1CCN(Cc1ccccc1)C2,79µM*,?,?,i,-27%[70.6 µM]
CN1CCC(N2C[C@@H]3C[C@H]2C(=O)N(Cc2ccc(OC(F)(F)F)cc2)c2ccccc2O3)CC1,?,40µM*,i,-12%,-3%
O=C(N1CCCC1)N1C2CCC1CN(c1ccc(C(F)(F)F)cc1)C2,?,?,.,-1%,.
Cc1ccc(-c2ccccc2CN2CCC(C(=O)N3CCOCC3)CC2)cc1Cl,79µM*,?,.,i,.
O=C(Nc1ccccc1)N1CCCC(c2nc(C3CCOCC3)no2)C1 (stereo not given),-5%,-3%,i,i,-2%
O=C(NCc1ccc(Cl)cc1)c1noc(-c2ccc3c(c2)OCO3)n1,?,?,?,?,-11%
SMILES,HEK cytotox,3T3 cytotox,Luciferase inh,GPT2 inh,hNpr1 antagonist
O=C(Nc1ccc(Cl)cc1)NC1CCN(Cc2ccc(-c3ccsc3)cc2)C1 (stereo not given),?,?,.,i,.
Cc1cc(C)cc(C(=O)NCc2nnc3c(-c4nc(C5CC5)no4)cccn23)c1,-30%,-6%,i,i,-2%
O=C1COc2ccc(OCc3ccccc3)nc2CN1Cc1ccccc1F,?,100µM*,i,i,?
O=C(Nc1ccccc1Cl)C1CCCN(Cc2cccc(-c3ccc(F)cc3F)c2)C1 (stereo not given),32µM*,35µM*,.,-5%,.
Cc1ccccc1C(=O)Nc1ccc([C@H]2OCC(=O)N(Cc3ccncc3)[C@@H]2CO)cc1,-9%[172 µM],1%[174 µM],i,i,-13%[70.6 µM]
CCOC(=O)CN1CCCC1=O,.,.,.,i,.
O=C(O)CCC(=O)N[C@H]1CO[C@H]2[C@@H]1OC[C@@H]2n1nnnc1Oc1ccc(-n2ccnc2)cc1,i,-12%,i,i,-1%
COc1cccc([S+](=O)([O-])N2CCC3(CC2)CC(=O)Nc2ccccc2O3)c1,50µM*,-16%,i,i,-3%
O=C1NC2(CCCN(Cc3ccc(OC(F)(F)F)cc3)C2)COc2ccccc21 (stereo not given),?,?,i,i,-7%
COc1cccc(CNC(=O)c2c(C)noc2-c2ccccc2OC)c1,-9%,-10%,i,i,2%
O=C(Nc1cc(-c2cccnc2)nn1-c1ccccc1)c1cccc(Br)c1,50µM*,?,.,i,.
COCc1ccc2c(c1)c(OC(C)(C)C(=O)NCC[S+](C)(=O)[O-])nn2Cc1ccccc1,-26%,35µM*,i,3%,-1%
Cc1ccc(-c2ccccc2CN2CCN(C(=O)NC3CCCC3)CC2)cc1Cl,22µM*,20µM*,.,i,.
O=C(N[C@H]1CCN2C(=O)c3cc(-c4ccc(F)cc4F)ccc3NC(=O)[C@H]12)c1cccc(F)c1,?,?,?,3%,-12%
O=C(CN1C(=O)NC(c2ccccc2Cl)C2=C1COC2=O)Nc1ccc(F)c(Cl)c1 (stereo not given),?,?,i,i,-27%
